Screening data (PubChem BioAssay)
G9a inh = G9a (human) methyltransferase inhibition; Potency, µM (titrated, usually from 102 µM), for inactives: at the highest dose activity, negative = inhibition, hits mostly inhibitors; 8.8% of 350,000 active; G9a H3K9 monomethylation, AlphaScreen, 2 h; also: % is scaled to controls: 0 for no effect and ±100 for the full control effect; nearly all actives have a fitted effect of over 75% in size
Target sequence (Q96KQ7 913-1193 limits assumed): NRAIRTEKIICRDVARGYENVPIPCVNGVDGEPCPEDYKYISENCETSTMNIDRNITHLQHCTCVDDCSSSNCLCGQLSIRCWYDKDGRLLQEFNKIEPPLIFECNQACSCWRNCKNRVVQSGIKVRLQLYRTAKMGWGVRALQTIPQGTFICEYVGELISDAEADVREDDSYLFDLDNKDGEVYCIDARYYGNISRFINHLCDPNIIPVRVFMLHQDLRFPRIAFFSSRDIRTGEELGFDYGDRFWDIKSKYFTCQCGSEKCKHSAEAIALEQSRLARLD
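Quantitative HTS format: methyltransferase activity on a biotin-tagged H3K9 peptide is measured by AlphaScreen, using a rabbit anti-monomethyl-H3K9 antibody with streptavidin donor and anti-IgG acceptor beads. Final levels are 20 nM enzyme, 500 nM peptide, 20 uM SAM; 2 h RT.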
12-LOX inh = inhibitors of human 12S-lipoxygenase ALOX12. P18054. purified 12hLO, xylenol orange hydroperoxide absorbance. Potency, µM (titrated, usually from 108 µM), inactives show at the highest dose activity change, negative = inhibition, usual class: inhibitors. 1.1% of 580,000 active; also: % is scaled to controls: 0 for no effect and ±100 for the full control effect
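Purified human 12hLO at 150 nM in 25 mM Hepes, 0.01% Triton X-100, pH 7.0, preincubated 15 min at room temperature with compound. Reaction started with 40 uM arachidonic acid, 30 min at room temperature. Hydroperoxide measured by Fe-xylenol orange, 573/405 nm absorbance ratio.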
JMJD2A Tudor = inhibitors of human JMJD2A Tudor domain. O75164. AlphaScreen JMJD2A-Tudor / H3K4me3 peptide binding. Potency, µM (titrated, usually from 114 µM), for inactives: at the top dose activity change, negative = inhibition, actives largely listed as inhibitors. 4.4% of 390,000 active; also: % is scaled to controls: 0 for no effect and ±100 for the full control effect; nearly all actives have a fitted effect of over 50% in size
BAZ2B inh = BAZ2B (human) inhibition | Potency, µM (series often up to 114 µM), inactives show at the top dose activity change, negative = inhibition, actives largely listed as inhibitors | AlphaScreen BAZ2B-H3K14Ac peptide displacement | Q9UIF8 | AID 504333 | 4.4% of 360,000 active; also: % is scaled to controls: 0 for no effect and ±100 for the full control effect; nearly all actives have a fitted effect of over 60% in size
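BAZ2B (50 nM) with biotin-H3(5-23)K14Ac peptide (50 nM) in PBS pH 7.4, 0.01% Tween-20, preformed 30 min, then compound 30 min at room temperature; top concentration 110uM. AlphaScreen streptavidin donor/nickel chelate acceptor beads (10 ug/mL final), 20 min dark, signal read.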
HP1b binding inh = inhibitors of HP1-beta chromodomain binding to methylated histone tails | P83916 | AlphaScreen HP1-beta / biotin-H3K9me3 peptide binding | Potency, µM (series often up to 114 µM), inactives show at the top dose activity change, negative = inhibition, usual class: inhibitors | 0.56% of 390,000 active | AID 540317; also: nearly all actives have a fitted effect of over 70% in size
Target sequence (P83916 whole entry, looked up): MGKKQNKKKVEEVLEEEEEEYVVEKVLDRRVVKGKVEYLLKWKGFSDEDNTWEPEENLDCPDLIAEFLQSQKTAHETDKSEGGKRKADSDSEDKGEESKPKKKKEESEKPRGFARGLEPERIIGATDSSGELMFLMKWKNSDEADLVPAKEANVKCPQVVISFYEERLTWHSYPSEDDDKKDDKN
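Compound inhibition of the preformed complex between 50 nM HP1-beta and 50 nM biotinylated H3K9me3 peptide was read by AlphaScreen. Buffer was PBS pH 7.4 with 0.01% Tween-20. Incubations ran 30 min at room temperature, with 10 ug/mL donor/acceptor beads.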
Sfp inh = blocks B. subtilis Sfp PPTase activity | Biochemical Sfp PPTase activity, qHTS | Potency, µM, inactives show largest response in the series, negative = inhibition, actives largely listed as inhibitors | 3.5% of 310,000 active | AID 1490;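 also: the enzyme is Sfp with the accession as filed and its product quenches rhodamine fluorescence; 0% = enzyme reaction without inhibitor and -100% = no enzyme wells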
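Sfp 15 nM + cpd, 15 min RT; start w/ rhodamine-CoA 5 uM, BHQ-2-YbbR 12.5 uM (final); 50 mM Hepes pH 7.6, 10 mM MgCl2, 0.01% NP-40, 0.01% BSA; read 525/598 nm at 0 and 30 min.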
Starred values were filed as active, the others as inactive; ? = inconclusive; . = no result given; [ ] = remark or other dose. This is a sample that favours compounds with a hit; in the whole collection about 8.7% have one here. Calls follow the shape of the dose curve; as a rule, active = well fitted curve in the direction sought with a large enough effect; inconclusive = small, poorly fitted or top-dose-only effect, or another doubt; inactive = no such curve, though single readings can be large; an effect the other way counts as inactive or inconclusive. Potency is read from the fitted curve at half-maximal effect.

SMILES	G9a inh	12-LOX inh	JMJD2A Tudor	BAZ2B inh	HP1b binding inh	Sfp inh
O=C(Nc1nc(-c2ccccn2)cs1)Nc1ccc(F)cc1F	2.82µM*	?	39.8µM*	-27.5%	?	11.2µM*
Nc1nc(SCC(=O)N2N=C3/C(=C\c4ccco4)CCCC3C2c2ccco2)n[nH]1 (stereo unspecified)	.	-11.4%	?	.	-10.1%	.
CN(C(=O)COC(=O)CSc1ccc([N+](=O)[O-])cc1)C1CCS(=O)(=O)C1 (stereo unspecified)	50.1µM*	-14.2%	-16.7%	10.5%	3.0%	.
Cc1ccc2sc(NNC(=O)c3cc(=O)c4ccccc4o3)nc2c1C	7.08µM*	?	56.2µM*	50.1µM*	?	8.91µM*
COc1ccc(S(=O)(=O)Nc2cc(C(=O)NCCC(C)C)ccc2N2CCOCC2)cc1	50.1µM*	23.3%	-11.7%	-30.0%	39.4%	10.8%
CC(=O)NC1CC2(CCN(C(=O)c3c(C)noc3C)CC2)Oc2ccccc21 (stereo unspecified)	.	6.9%[6.33 µM]	.	.	.	.
CNC(=S)N(CCc1c(C)[nH]c2ccc(Cl)cc12)Cc1cccnc1	5.8%[2.33 µM]	-5.7%	?	70.8µM*	-12.5%	-12.0%
Cc1nn(C)c(C)c1CN(C)C(=O)CCCC(=O)O	2.3%[59 µM]	17.8µM*	50.1µM*	6.2%	0.6%	0.7%
Cc1ccc(C(=O)Oc2oc(-c3ccco3)nc2C=Nc2ccccc2)cc1	28.2µM*	.	.	-5.2%[57.1 µM]	.	44.7µM*
O=CNn1cnc2c(oc3nc(-c4ccccc4)cc(-c4ccco4)c32)c1=O	50.1µM*	-5.5%	?	-37.4%	?	?
CC(C#N)OC(=O)c1ccc(CNC(=O)OC(C)(C)C)cc1 (stereo unspecified)	.	-0.5%	.	.	.	.
CCc1ccc2c(CN(C)CCOc3ccc(F)cc3)cc(=O)oc2c1	.	44.7µM*	.	.	.	.
CN1C(=O)C2(c3ccccc31)C1CCCC=C1C(C#N)=C(N)C2(C#N)C#N (stereo unspecified)	-45.8%[2.33 µM]	44.7µM*	2.3%[11.4 µM]	22.7%	38.5%	12.6µM*
COc1cc2ccccc2cc1C(=O)Nc1cccc2ncccc12	.	-1.8%	.	.	.	.
CC(C)c1nncn1C1CCN(S(=O)(=O)c2ccccc2F)CC1	.	24.4%	.	.	.	.
O=c1[nH]c2ccc(NC(=S)Nc3ccc(Cl)cc3)cc2[nH]1	-1.9%[59 µM]	?	-17.2%	8.3%	-10.4%	3.3%
S=c1[nH]nc(-c2ccc(Cl)cc2Cl)n1-c1ccc2c(c1)OCCO2	2.51µM*	?	79.4µM*	-29.4%	?	44.7µM*
Cc1cc2c(cc3c(SCc4ccc(Cl)cc4)nnc(C)n32)o1	4.47µM*	3.0%	?	28.2µM*	-13.8%	.
COc1ccc(NC(=O)CSc2cn[nH]n2)cc1OC	35.5µM*	-1.8%	-3.5%	3.5%	33.3%	10.1%
O=C(CN1CCCCCC1)N1CC(Oc2ccccc2-c2nc(C3CC3)no2)C1	.	-4.4%	.	.	.	.
CC(=O)Nc1ccc(S(=O)(=O)c2ccc(N)cc2)cc1	-4.1%[59 µM]	-7.4%	-1.4%	-26.7%	56.5%	14.2%
O=C(NCc1ccccc1)c1ccc(C2SCCS2)cc1	.	31.6%	.	.	.	.
O=C(Nc1ccc(S(=O)(=O)Nc2cnc3ccccc3n2)cc1)c1ccccc1	.	-19.8%	.	.	.	.
O=C1CNC(=S)N1CCc1ccc(O)c(O)c1	10µM*	?	?	-1.2%	-1.1%	44.7µM*
COc1cccc(-c2sc3ccccc3c2-c2ccc(OCCN3CCCCC3)cc2)c1	.	.	?	.	-10.9%	.
CCN(CC)CCCNC(=S)N(Cc1ccco1)Cc1cc2cc3c(cc2[nH]c1=O)OCCO3	25.8%[59 µM]	-25.4%	.	-13.8%	.	79.4µM*
